# Key:
# Details in all cases: concentration: 1 μM, replicates: in singlicate; n = 1
# [1] = test system: FLT3
# [2] = test system: FLT4
# [3] = test system: FRK
# [4] = test system: FYN
# [5] = test system: GAK
# [6] = test system: T1, GCN2(Kin.Dom.2,S808G)
# T1 construct: gene EIF2AK4
# [7] = test system: GRK1
# [8] = test system: T2, GRK2
# T2 construct: gene ADRBK1
# [9] = test system: T3, GRK3
# T3 construct: gene ADRBK2
# [10] = test system: GRK4
# [11] = test system: GRK7
# [12] = test system: GSK3A
# [13] = test system: GSK3B
# [14] = test system: T4, HASPIN
# T4 construct: gene GSG2
# [15] = test system: HCK
# [16] = test system: HIPK1
# [17] = test system: HIPK2
# [18] = test system: HIPK3
# [19] = test system: HIPK4
# [20] = test system: HPK1
# 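Note: KINOMEscan kinase panel screen.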
Structure (SMILES),%Inh [1] [%],%Inh [2] [%],%Inh [3] [%],%Inh [4] [%],%Inh [5] [%],%Inh [6] [%],%Inh [7] [%],%Inh [8] [%],%Inh [9] [%],%Inh [10] [%],%Inh [11] [%],%Inh [12] [%],%Inh [13] [%],%Inh [14] [%],%Inh [15] [%],%Inh [16] [%],%Inh [17] [%],%Inh [18] [%],%Inh [19] [%],%Inh [20] [%]
COc1cc(Nc2nccc(N3CCC(NC(=O)Nc4cc(C)ccc4C)C3)n2)cc(OC)c1OC (stereo not shown) [GSK1379762],36,14,8,0,28,3,0,0,10,20,0,0,11,0,0,0,0,13,0,66
Cc1cc(NCC(c2ccccc2)c2ccccc2)nc(NCc2ccc(C(F)(F)F)cc2)n1 [GW497681],0,0,0,0,0,0,0,0,22,0,0,4,0,0,0,0,0,0,0,23
Cn1ccc2ncnc(Oc3ccc(NC(=O)Nc4ccccc4)cc3)c21,97.4,15,11,4,4,11,0,0,11,0,0,11,0,24,0,25,17,0,5,0
Cc1cc(-c2ccc3c(c2)CC[C@@H](N[C@@H](C)c2ccccc2)C3)cnc1N.Cl [GW412617],27,22,19,27,33,26,0,0,17,0,0,0,6,0,0,0,6,12,6,55
Cc1c(O)cccc1Nc1ccnc2ccc(C(F)(F)F)cc12.Cl [GW466413],0,9,79,68,64,9,14,0,8,0,0,9,0,34,43,0,0,0,0,3
Cc1ccc(NC(=O)Nc2cccc(Cl)c2)cc1-c1ccc(C(=O)Nc2ccncc2)cc1 [GSK1398468],1,18,47,8,5,0,0,0,23,0,0,22,4,0,0,0,0,3,0,40
Cc1csc(-c2nc(Nc3ccncc3)c3ccccc3n2)n1 [GW869640],39,6,4,24,21,13,27,0,0,29,17,0,46,87,23,7,23,36,7,3
O=c1cc(N2CCOCC2)nc2n(Cc3cccc(Cl)c3Cl)ccn12 [GSK2286295],0,3,0,47,6,0,5,0,0,0,0,8,12,1,0,13,0,14,28,31
COc1ccc(Nc2nccc(NCCNC(=O)Nc3ccccc3F)n2)cc1 [GSK1379901],0,6,13,0,0,2,0,0,26,0,0,30,13,0,0,0,0,7,0,36
Cc1cccc(-c2nc(Nc3cccc(C(N)=O)c3)c3ccccc3n2)n1 [GW876019],0,10,16,0,0,0,14,0,0,0,9,16,12,14,24,44,43,2,0,36
O=C(Nc1n[nH]c2cc(-c3cccc(F)c3F)ccc12)C1CC1 [SB-733894],0,0,0,0,6,0,44,0,0,0,55,0,25,9,0,29,15,19,3,0

# — publication PMC5540273 (PLoS ONE, 2017)
